In PubChem BioAssay AID652257 (The Scripps Research Institute Molecular Screening Center, 2013):
About 4,800 (1.3%) of roughly 370,000 compounds were called active. The sample holds actives, similar compounds and a random draw of the others, so the mix is not that of the screen.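 How the source made its calls: active means inhibition above about 21% made by adding two undisclosed values (limit read from the data); inactive means the rest.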

The molecules below were run against Protein arginine N-methyltransferase 1 (Homo sapiens) (UniProt Q99873) (assay: human PRMT1 activity-probe blockers – biochemical, fluorescence polarization, primary screen (AID 652257)). Settings: recombinant PRMT1, activity-based probe fluorescence polarization; at 2.79 µM; hits give high values.
Chain of Protein arginine N-methyltransferase 1 (Homo sapiens) (Q99873 whole entry, looked up): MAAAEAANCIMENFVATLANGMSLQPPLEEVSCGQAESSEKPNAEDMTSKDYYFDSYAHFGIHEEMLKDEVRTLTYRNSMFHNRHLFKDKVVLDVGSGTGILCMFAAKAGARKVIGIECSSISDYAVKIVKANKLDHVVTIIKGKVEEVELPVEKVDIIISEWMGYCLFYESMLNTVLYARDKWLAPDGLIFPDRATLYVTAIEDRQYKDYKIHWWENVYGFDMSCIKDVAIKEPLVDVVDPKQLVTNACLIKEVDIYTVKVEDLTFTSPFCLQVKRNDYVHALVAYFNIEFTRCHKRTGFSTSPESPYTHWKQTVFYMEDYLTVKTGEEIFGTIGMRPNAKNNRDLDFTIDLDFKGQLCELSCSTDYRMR

inhibition, inactive:
Cc1c(NC(=O)CCCOc2ccccc2)cccc1[N+](=O)[O-] 2.67%
CCc1c(-c2ccccc2OC)ncn1CCc1ccccc1OC -6.39%
CCOC(=O)N1CCN(C(=O)C[C@H]2C[C@@]3(C(=O)OC)C(=C[C@H](C(C)(C)C)O[C@@H]3C)N(Cc3ccc(Cl)cc3Cl)C2=O)CC1 1.72%
COc1ccc(S[C@]2(C(=O)N(C)C)CC(=O)N(c3ccc(OC)cc3)[C@@H]2c2ccc(OC)cc2)cc1 -1.57%
O=C(NN1C(=O)C2C3C=CC(O3)C2C1=O)c1ccccc1 (centres undefined) -3.32%
CCNC(=O)CC1C(=O)N(c2ccc(F)cc2)C(=O)N1CCc1sccc1C (centres undefined) -2.07%
CCOC(=O)c1c(N)c(C#N)nn1-c1ccccc1C(=O)OC 6.05%
COC(=O)[C@]12C[C@H](CC(=O)NCCc3ccccc3OC)C(=O)N(Cc3ccco3)C1=C[C@H](C(C)C)O[C@@H]2C1CC1 -1.39%
CCCNC(=O)C1CC(=O)N(c2ccc(OCc3ccccc3)cc2)C1 (centres undefined) -0.86%
COc1ccc(C(C)NC(=S)NC2CCCCC2)cc1OC (centres undefined) -2.42%
CC(=O)c1ccc(N2CCN(CC(=O)Nc3ccccc3N3CCOCC3)CC2)cc1 -1.3%
COc1cc2[nH]c(=S)n(Cc3ccc(F)cc3)c(=O)c2cc1OC 1.22%
CCn1c2ccccc2c2cc(NC(=O)CSc3nnc(-c4ccccc4)n3-c3ccc(C)cc3)ccc21 -1.61%
CCOc1cnc(C(=O)NNC(=O)c2ccccc2Br)o1 0.46%
CN(C(=O)c1cccc([N+](=O)[O-])c1)c1ccccc1C(=O)NCc1ccccc1 0.8%
O=S(=O)(c1ccc(SCc2ccc(Br)cc2)nc1)N1CCOCC1 0.76%
CCOC(=O)N1CCN(C(=O)CSc2nnc(-c3c[nH]c4ccccc34)n2CCOC)CC1 -1.98%
CCOC(=O)[C@]12CCCCC/C=C\1N(Cc1ccc(OC)cc1)C(=O)[C@H]2CC(=O)NCCCN1CCCC1=O 0.39%
COc1ccc(CN2CCN(Cc3cn(C)nc3-c3ccccc3)CC2CCO)c(C)c1C (centres undefined) 0.32%
COc1ccc(CNS(=O)(=O)c2ccc(NC(=O)N3CCCCC3)cc2)cc1 -0.17%
COC(C[C@@H](O)[C@H](C)[C@H](O)COCc1ccccc1)OC -0.18%
Cc1ccccc1NC(=O)C1CCN(c2ncccn2)CC1 8.54%
c1cncc(CNc2ccnc(-c3ccc4c(c3)OCO4)n2)c1 -4.36%
O=C(NC(=S)N1CCN(Cc2ccccc2)CC1)c1ccccc1 0.22%
O=S(=O)(Nc1n[nH]c(C(F)(F)F)n1)c1ccccc1 -0.91%
CC(=O)Nc1ccc(OC[C@@H](O)CN2CCC(C(O)(c3ccccc3)c3ccccc3)CC2)cc1 -3.02%
COc1ccc(CCNC(=O)CSc2nc3c([nH]2)c(=O)n(C)c(=O)n3C)cc1 1.93%
COC1=CC(=O)OC(c2ccc(OC)cc2)C1 (centres undefined) -1.99%
O=C(Nc1c(-c2ccccc2)nc2c(Br)cc(Br)cn12)c1ccco1 0.75%
COc1ccc(C2CC=C(C(=O)O)C(c3ccccc3F)N2S(=O)(=O)c2ccc(C)cc2)cc1OC (centres undefined) -1.02%
COc1ccc(Cl)cc1C=CC=Nc1ccc(S(N)(=O)=O)cc1 -7.11%
CCN(C(=O)[C@@H](C1CC1)[C@@H](O)c1ccc2ccccc2c1)c1ccccc1 -0.98%
CNC(=O)NC(=O)CSc1nnc(-c2ccc(F)cc2)n1CC1CCCO1 (centres undefined) 2.71%
Cc1ccc(NC(=O)CSc2nn3c(=O)c(C)nnc3s2)cc1Cl 1.57%
Cn1c(=O)c([N+](=O)[O-])c(Oc2ccccc2)c2ccccc21 5.71%
CCOC(=O)[C@]12CCCCC/C=C\1N(Cc1ccc(OC)cc1)C(=O)[C@H]2CC(=O)N1CCOCC1 0.54%
O=C(CSCc1ccc([N+](=O)[O-])cc1)NCCSCc1ccccc1 -0.87%
FC(F)(F)c1cccc(Cn2ccc3ccc(-c4ccc5ccn(Cc6ccccc6)c5c4)cc32)c1 -0.46%
CC(C)c1ccc(C2C(C#N)=C(N)Oc3c2oc(CO)cc3=O)cc1 (centres undefined) 2.64%
CCn1c(CSCc2c(Cl)cccc2Cl)n[nH]c1=S -0.4%
Cc1ccc(NC(=S)NNC(=O)CSc2nnc(SCc3ccccc3Cl)s2)cc1 -4.6%
CC(C)[C@@H](NC(=O)OC(C)(C)C)C(=O)NCC1CCC(C(=O)N[C@@H](Cc2ccccc2)C(=O)O)CC1 (some centres undefined) 2.79%
Brc1ccccc1CN1CCC(Cc2ccccc2)CC1 -1.49%

inhibition, active:
CC(=O)N(C1=C(Cl)C(=O)c2ccccc2C1=O)c1ccc(C(=O)O)cc1 87.5%
N#Cc1ccccc1S(=O)(=O)N1CCN(Cc2c(O)ccc3ccccc23)CC1 34.5%
CC(NC(=O)CSc1nc2c(cc1C#N)CN(C)CC2)c1ccccc1 (centres undefined) 37.7%
COc1cc(C(=S)NCc2ccccc2)cc(Br)c1O 27.5%
CC(=O)N1CC[n+]2c(-c3ccc([N+](=O)[O-])cc3)csc21 52.3%
Cc1cc(NC(=O)C(C)SCC(=O)Nc2cccc(S(=O)(=O)N3CCCCCC3)c2)no1 (centres undefined) 71.1%
COc1ccc(N2C(=O)CC(N3CCC(C(N)=O)CC3)C2=O)cc1 (centres undefined) 62.3%
COc1cc(NC(=S)N2CCCC(C)C2)c(OC)cc1Cl (centres undefined) 40.8%
Cc1ccnc(-n2sc3ccccc3c2=O)n1 90.7%
c1ccc2c(C[n+]3csc4ccccc43)cccc2c1 31.2%
Cc1ccc(NC(=O)c2cc(-c3ccc(C)o3)nc3ccccc23)nc1 47.4%
